Assay results published in PubChem BioAssay (NCATS).
Values joined by “and” are separate entries in the source; they are usually repeats but may differ in a detail not shown here. Identical values can stand only once. Inconclusive results are not listed. Entries that show only a call come without a potency. The source holds several records for some structures; these can differ, active in one and inactive in another. Active and inactive are the calls of the source. Unless noted, calls come from the whole dose curve; as a rule, active = well fitted curve in the direction sought with a large enough effect; inconclusive = small, poorly fitted or top-dose-only effect, or another doubt; inactive = no such curve, though single readings can be large; an effect the other way counts as inactive or inconclusive.

Legend:
[1] = molecular target: Thioredoxin reductase 1, cytoplasmic (Rattus norvegicus) (UniProt O89049); assay: qHTS Assay for Substrates of Mammalian Selenoprotein Thioredoxin Reductase 1 (TrxR1) (AID 488772);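 note: NADPH fluorescence in the first read after selenite addition and not the 8 min delta; series mostly up to about 57 µM; a drop in NADPH fluorescence below the no-compound background marks a TrxR1 substrate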
Chain of Thioredoxin reductase 1, cytoplasmic (Rattus norvegicus) (O89049 whole entry, looked up): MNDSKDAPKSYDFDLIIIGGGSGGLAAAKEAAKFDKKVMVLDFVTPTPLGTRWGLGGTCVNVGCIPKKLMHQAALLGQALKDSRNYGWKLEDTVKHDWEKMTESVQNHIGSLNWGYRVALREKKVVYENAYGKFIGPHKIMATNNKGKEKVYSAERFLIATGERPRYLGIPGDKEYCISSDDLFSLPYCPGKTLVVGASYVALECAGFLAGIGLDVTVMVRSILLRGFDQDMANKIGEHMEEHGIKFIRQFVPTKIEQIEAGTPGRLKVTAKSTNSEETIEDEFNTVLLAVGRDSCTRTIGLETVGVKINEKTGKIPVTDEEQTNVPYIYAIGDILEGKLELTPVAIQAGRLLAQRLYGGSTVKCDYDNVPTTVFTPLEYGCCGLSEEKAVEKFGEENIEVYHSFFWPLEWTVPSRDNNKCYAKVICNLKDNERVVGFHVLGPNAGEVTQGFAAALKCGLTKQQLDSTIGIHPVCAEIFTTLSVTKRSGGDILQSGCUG
In short: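 Quantitative HTS in Tris-HCl buffer at pH 7.5 with EDTA and Tween-20, using rat TrxR1, 400 uM NADPH and 400 uM selenite (final). A fall in initial NADPH fluorescence relative to background marked substrate behaviour.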

[2] = molecular target: Flap endonuclease 1 (Homo sapiens) (UniProt P39748); assay: qHTS Validation Assay for the Inhibitors of Human Flap endonuclease 1 (FEN1) (AID 488816)
In short: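 Readings taken at 0 and 15 min after starting the reaction with 50 nM (final) substrate supplied the signal. Compounds had first sat with 10 nM FEN1 reagent for 15 min at room temperature. Values come from Hill-equation concentration-response fits.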

[3] = molecular target: M-phase phosphoprotein 8 (Homo sapiens) (UniProt Q99549); assay: qHTS Validation Assay for Inhibitors for MPP8 Chromodomain Interactions with Methylated Histone Tails (AID 488949); note: nearly all actives have a fitted effect of over 55% in size; note: potency is the fitted concentration of half-maximal effect
Chain of M-phase phosphoprotein 8 (Homo sapiens) (Q99549 whole entry, looked up): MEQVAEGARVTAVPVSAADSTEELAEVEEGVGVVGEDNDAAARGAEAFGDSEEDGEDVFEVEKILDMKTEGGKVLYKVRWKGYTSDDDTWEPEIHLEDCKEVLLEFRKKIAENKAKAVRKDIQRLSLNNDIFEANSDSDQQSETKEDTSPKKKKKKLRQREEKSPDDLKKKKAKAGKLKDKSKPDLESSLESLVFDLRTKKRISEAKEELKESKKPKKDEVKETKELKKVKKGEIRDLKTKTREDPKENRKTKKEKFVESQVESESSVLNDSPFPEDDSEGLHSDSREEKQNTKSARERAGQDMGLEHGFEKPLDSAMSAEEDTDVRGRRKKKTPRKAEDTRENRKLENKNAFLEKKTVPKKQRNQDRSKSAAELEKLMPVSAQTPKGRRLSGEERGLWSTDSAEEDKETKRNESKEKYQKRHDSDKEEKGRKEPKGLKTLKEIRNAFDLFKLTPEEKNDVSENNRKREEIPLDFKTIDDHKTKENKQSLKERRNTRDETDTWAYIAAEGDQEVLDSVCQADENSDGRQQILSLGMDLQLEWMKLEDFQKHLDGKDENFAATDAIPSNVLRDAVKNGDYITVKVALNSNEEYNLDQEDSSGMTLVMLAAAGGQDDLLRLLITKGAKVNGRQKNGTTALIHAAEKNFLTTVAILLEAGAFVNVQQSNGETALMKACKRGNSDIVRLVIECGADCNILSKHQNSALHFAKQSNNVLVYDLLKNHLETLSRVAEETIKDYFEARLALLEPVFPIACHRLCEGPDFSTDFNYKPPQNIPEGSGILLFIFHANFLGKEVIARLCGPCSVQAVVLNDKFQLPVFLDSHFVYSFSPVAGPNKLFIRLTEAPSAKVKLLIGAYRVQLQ
In short: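 MPP8 (50 nM) was preincubated with biotinylated H3(1-18)K9me3 peptide (50 nM) in PBS pH 7.4, 0.01% Tween-20 for 30 min at room temperature, then with compounds for 30 min; binding was detected by AlphaScreen.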

[4] = molecular target: Chromobox protein homolog 1 (Homo sapiens) (UniProt P83916); assay: qHTS Validation Assay for Inhibitors of HP1-beta Chromodomain Interactions with Methylated Histone Tails (AID 488953); note: nearly all actives have a fitted effect of over 50% in size; note: potency is the fitted concentration of half-maximal effect
Chain of Chromobox protein homolog 1 (Homo sapiens) (P83916 whole entry, looked up): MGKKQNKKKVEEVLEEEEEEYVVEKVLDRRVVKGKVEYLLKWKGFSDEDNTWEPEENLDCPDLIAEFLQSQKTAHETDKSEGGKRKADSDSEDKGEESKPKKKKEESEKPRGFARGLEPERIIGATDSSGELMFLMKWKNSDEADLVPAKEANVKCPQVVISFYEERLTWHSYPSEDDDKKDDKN
In short: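 HP1-beta (50 nM) preformed 30 min with biotinylated H3(1-18)K9me3 peptide (50 nM) in PBS pH 7.4, 0.01% Tween-20. Compounds added for 30 min at room temperature. Complex disruption read by AlphaScreen with streptavidin donor/nickel chelate acceptor beads (10 ug/mL each).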

[5] = molecular target: Methanococcus maripaludis chaperonin (MmCpn) (UniProt Q6LX38); assay: High-Throughput Screening for Modulators of Cytosolic Chaperonin Activity: MmCpn Primary Screen (AID 488978);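 note: 50 nM MmCpn enzyme hydrolysing 30 µM ATP at 37 °C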
In short: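 MmCpn (50 nM final) was preincubated with compound 5 min at RT, then 30 uM ATP (final) was added and the reaction ran 10 min at 37C. ADP produced was detected by Transcreener HTRF (ex 320 nm; em 590/665 nm).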

[6] = molecular target: D(1A) dopamine receptor (Homo sapiens) (UniProt P21728); assay: HTS Assay for Allosteric Agonists of the Human D1 Dopamine Receptor: Primary Screen for Agonists (AID 488981)
In short: (§1)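 Calcium flux in an inducible, force-coupled HEK293 Trex D1 line (overnight at 30 C): agonist mode is the 180 s kinetic read after compound; potentiator mode is the following 180 s read after dopamine at EC20.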

[7] = molecular target: D(1A) dopamine receptor (Homo sapiens) (UniProt P21728); assay: HTS Assay for Allosteric Agonists of the Human D1 Dopamine Receptor: Primary Screen for Potentiators (AID 488982)
In short: as §1

[8] = molecular target: D(1A) dopamine receptor (Homo sapiens) (UniProt P21728); assay: HTS Assay for Allosteric Agonists of the Human D1 Dopamine Receptor: Primary Screen for Antagonists (AID 488983);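 note: calcium flux response to an EC80 dopamine challenge measured with no-wash dye; nearly all actives have a fitted effect of over 65% in size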
In short: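 Tetracycline-induced HEK293 T-REx D1 line, force-coupled to calcium flux, read with no-wash calcium dye. Compound added after 10 s baseline, read 180 s for agonism, then EC80 dopamine added and read a further 180 s.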

[9] = molecular target: ATPase family AAA domain-containing protein 5 (Homo sapiens) (UniProt Q96QE3); assay: Validation screen for small molecules that inhibit ELG1-dependent DNA repair in human embryonic kidney (HEK293T) cells expressing luciferase-tagged ELG1 (AID 493107);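 note: cells co-treated with the DNA-damaging agent 5-fluorouridine alongside compound; series mostly up to about 46 µM; inhibitors lower the ELG1-luciferase luminescence signal; nearly all actives have a fitted effect of over 70% in size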
Chain of ATPase family AAA domain-containing protein 5 (Homo sapiens) (Q96QE3 whole entry, looked up, the tested form may be a part): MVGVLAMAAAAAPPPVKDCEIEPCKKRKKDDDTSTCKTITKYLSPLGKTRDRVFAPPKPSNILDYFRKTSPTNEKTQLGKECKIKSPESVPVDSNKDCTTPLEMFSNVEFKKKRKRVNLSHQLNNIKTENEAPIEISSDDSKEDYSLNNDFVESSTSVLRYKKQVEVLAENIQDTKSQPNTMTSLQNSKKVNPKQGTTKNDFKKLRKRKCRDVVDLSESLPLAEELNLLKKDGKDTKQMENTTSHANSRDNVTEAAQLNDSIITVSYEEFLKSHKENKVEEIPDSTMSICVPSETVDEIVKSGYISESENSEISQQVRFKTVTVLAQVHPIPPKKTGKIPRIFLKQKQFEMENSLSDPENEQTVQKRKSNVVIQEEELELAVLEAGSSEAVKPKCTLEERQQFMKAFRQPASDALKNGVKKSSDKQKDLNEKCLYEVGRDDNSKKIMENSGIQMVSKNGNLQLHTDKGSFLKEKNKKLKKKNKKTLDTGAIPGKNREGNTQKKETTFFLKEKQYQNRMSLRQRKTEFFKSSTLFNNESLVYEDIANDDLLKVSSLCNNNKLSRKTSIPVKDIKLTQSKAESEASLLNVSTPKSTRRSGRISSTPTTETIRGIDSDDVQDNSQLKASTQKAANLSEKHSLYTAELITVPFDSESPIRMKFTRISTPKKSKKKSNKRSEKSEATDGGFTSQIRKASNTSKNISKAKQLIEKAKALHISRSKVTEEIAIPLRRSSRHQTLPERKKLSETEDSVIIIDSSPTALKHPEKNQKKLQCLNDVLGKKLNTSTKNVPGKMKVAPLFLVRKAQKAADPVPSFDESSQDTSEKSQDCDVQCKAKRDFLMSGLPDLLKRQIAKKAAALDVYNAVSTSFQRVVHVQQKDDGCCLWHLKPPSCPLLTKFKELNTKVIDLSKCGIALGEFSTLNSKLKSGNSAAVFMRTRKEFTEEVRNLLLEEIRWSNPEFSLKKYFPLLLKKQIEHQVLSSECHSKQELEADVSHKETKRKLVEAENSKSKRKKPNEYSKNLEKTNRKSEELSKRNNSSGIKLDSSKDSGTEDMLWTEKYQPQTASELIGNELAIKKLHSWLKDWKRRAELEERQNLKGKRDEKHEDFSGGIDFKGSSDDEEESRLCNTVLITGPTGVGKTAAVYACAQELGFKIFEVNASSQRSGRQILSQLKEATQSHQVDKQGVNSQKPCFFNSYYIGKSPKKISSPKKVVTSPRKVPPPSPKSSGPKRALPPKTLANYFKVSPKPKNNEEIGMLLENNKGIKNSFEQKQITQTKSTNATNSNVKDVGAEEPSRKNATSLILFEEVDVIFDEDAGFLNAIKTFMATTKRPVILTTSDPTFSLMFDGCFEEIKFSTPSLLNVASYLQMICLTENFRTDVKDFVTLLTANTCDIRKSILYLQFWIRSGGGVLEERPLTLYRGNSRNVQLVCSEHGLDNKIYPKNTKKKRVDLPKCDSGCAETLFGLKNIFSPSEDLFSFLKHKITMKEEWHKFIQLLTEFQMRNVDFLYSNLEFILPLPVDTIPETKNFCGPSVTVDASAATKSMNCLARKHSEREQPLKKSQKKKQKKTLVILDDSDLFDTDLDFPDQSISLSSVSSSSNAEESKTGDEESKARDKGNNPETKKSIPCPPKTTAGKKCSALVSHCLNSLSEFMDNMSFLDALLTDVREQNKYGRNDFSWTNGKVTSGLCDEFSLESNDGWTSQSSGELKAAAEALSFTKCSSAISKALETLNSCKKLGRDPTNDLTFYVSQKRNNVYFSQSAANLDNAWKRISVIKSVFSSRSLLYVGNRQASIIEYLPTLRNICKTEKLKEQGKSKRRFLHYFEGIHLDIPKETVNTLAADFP
In short: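 HEK293T cells expressing luciferase-tagged ELG1, 2,000 per well, treated with 5-fluorouridine plus compound for 16 h at 37 C. ONE-Glo luminescence after 30 min at room temperature reports ELG1 reporter level.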

[10] = Nrf2 qHTS screen for inhibitors: Validation (AID 493153; active = well fitted inhibition curve with a large enough effect in the main read-out, with a control signal flat, not every such curve was filed as active); conditions: Potency: luciferase luminescence; viability change: measured here: cytotoxicity max response
In short: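 A549 cells carrying ARE-firefly luciferase reporter, 5000 cells/well in 5% FBS OPTI-MEM, treated with compound over a concentration series for 18-24 h at 37 C. Luciferase luminescence gave Nrf2 activity; CellTiter-Fluor fluorescence gave viability.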

[11] = qHTS for Inhibitors of Cell Surface uPA Generation: Validation Assay (AID 493164)
In short: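 RAW 264.7 cells (4000/well) were plated overnight, then exposed for 18 h at 37 C, 5% CO2 to compounds in a 7-point 1:5 titration (2.45 nM–38.3 uM final). Intracellular ATP was read by ATP-Lite luminescence.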

[12] = molecular target: Thioredoxin reductase 1, cytoplasmic (Rattus norvegicus) (UniProt O89049); assay: qHTS Assay for Inhibitors of Mammalian Selenoprotein Thioredoxin Reductase 1 (TrxR1) (AID 488773); conditions: Potency: inhibition; note: nearly all actives have a fitted effect of over 40% in size; note: potency is the fitted concentration of half-maximal effect
In short: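 Steps: enzyme (90 nM) plus NADPH (400 uM final), 5 min at ~22 deg C; compound added, 15 min; selenite (400 uM final) added; fluorescence followed for 8 min. Concentration-response curves derived from the normalized delta values.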

[13] = molecular target: Thyrotropin receptor (Homo sapiens) (UniProt P16473); assay: qHTS Assay for Antagonists of the Thyroid Stimulating Hormone Receptor (AID 488980); note: series mostly up to about 58 µM
Chain of Thyrotropin receptor (Homo sapiens) (P16473 whole entry, looked up): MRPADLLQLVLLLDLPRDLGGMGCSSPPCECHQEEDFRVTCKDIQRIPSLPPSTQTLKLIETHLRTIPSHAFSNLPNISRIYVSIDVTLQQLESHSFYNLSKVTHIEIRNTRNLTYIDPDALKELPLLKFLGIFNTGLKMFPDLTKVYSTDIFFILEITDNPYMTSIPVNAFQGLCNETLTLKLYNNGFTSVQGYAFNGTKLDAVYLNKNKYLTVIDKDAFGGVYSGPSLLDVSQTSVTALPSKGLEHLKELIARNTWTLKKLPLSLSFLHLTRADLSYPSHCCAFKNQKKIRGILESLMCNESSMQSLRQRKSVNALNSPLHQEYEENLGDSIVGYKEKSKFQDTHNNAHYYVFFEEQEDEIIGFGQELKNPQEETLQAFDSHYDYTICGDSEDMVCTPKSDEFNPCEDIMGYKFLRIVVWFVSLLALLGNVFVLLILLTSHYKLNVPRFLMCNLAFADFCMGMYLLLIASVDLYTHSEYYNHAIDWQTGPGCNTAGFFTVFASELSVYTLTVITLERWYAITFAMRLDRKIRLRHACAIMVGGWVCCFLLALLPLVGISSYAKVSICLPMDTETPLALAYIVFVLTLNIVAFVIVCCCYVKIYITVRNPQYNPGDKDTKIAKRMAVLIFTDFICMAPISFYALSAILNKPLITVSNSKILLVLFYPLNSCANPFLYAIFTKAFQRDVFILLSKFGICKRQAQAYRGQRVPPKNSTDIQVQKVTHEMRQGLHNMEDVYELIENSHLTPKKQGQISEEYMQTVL
In short: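 HEK293 cells transfected with human TSHR, suspended in HEPES-buffered HBSS with 70 uM RO 20-1724, were treated with compounds plus TSH at EC80 (4 nM final). cAMP was measured by competitive HTRF (cryptate anti-cAMP antibody, cAMP-d2 acceptor).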

[14] = Validation screen for small molecules that induce genotoxicity in human embryonic kidney (HEK293T) cells expressing luciferase-tagged ELG1 (AID 493106); note: potency is the fitted concentration of half-maximal effect
In short: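 HEK293T cells expressing luciferase-tagged ELG1, 2,000 cells/well, exposed to compound 16 hr at 37 °C, 5% CO2. Luciferase read after ONE-Glo, 30 min at room temperature; increased signal indicates genetic stress.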

[15] = molecular target: Thyrotropin-releasing hormone receptor (Homo sapiens) (UniProt P34981); assay: qHTS for Small Molecule Agonists and Allosteric Enhancers of Human TRH Receptor: Validation Screen for Agonists (AID 493127;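 active = calcium activation more than 3 SD above the typical response in the agonist read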); conditions: TRH receptor agonist cell assay; at 2 µM; stronger effect = higher value
In short: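 TRHR cells loaded with fluo-8 calcium dye; FDSS kinetic fluorescence (Ex 480/Em 530) read at 1 s/cycle after 23 nL compound addition. Agonist-mode calcium response recorded before the 10 nM TRH (EC20) addition.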

[16] = molecular target: Galactokinase (Homo sapiens) (UniProt P51570); assay: qHTS Validation Assay for Inhibitors of Human Galactokinase (GALK) (AID 493189)
In short: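 GALK (5 nM) with 35 uM ATP and 100 uM galactose in HEPES pH8.0, MgCl2, NaCl, DTT, BSA; 1 h at room temperature. Residual ATP read by Kinase-Glo Plus luminescence after 10 min.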

[17] = molecular target: Transient receptor potential cation channel subfamily V member 1 (Homo sapiens) (UniProt Q8NER1); assay: HTS Assay for Compounds that Act as Enhancers of the Vanilloid Receptor 1 (AID 488979)
Chain of Transient receptor potential cation channel subfamily V member 1 (Homo sapiens) (Q8NER1 whole entry, looked up): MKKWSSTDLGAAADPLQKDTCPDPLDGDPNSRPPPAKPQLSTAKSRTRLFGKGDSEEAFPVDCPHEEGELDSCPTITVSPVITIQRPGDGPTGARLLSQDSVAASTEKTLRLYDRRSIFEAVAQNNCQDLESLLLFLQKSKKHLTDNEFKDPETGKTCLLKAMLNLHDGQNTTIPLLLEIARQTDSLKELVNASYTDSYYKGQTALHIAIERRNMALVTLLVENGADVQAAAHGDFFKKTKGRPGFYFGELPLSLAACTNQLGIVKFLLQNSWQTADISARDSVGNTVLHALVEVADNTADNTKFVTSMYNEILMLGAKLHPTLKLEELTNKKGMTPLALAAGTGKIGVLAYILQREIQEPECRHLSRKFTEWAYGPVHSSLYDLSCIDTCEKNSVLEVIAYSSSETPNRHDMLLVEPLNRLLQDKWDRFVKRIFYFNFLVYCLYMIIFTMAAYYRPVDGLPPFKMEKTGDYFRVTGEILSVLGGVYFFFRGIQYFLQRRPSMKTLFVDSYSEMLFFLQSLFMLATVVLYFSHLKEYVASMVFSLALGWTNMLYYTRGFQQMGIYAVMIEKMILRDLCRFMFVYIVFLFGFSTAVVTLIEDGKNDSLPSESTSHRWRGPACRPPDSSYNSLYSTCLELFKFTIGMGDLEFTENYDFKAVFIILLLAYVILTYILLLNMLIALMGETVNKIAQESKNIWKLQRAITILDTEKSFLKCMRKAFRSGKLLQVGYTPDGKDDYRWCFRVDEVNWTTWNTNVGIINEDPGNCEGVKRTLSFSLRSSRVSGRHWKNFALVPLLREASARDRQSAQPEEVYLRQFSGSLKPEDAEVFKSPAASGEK
In short: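 Calcium influx kinetics via Fluo-8 (480/520 nm) in TRPV1-expressing cells, 2000/well cultured overnight at 35.5C. Compound-alone read 3 min (agonist phase), followed by EC20 capsaicin challenge for 2 min (enhancer phase).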

Row | Structure (SMILES) | Potency [1] | Potency [2] | Potency [3] | Potency [4] | outcome [5] | Potency [6] | Potency [7] | Potency [8] | Potency [9] | Potency [10] | viability change [10] [%] | outcome [11] | Potency [12] | outcome [13] | Potency [14] | activation [15] | Potency [16] | outcome [17]
1 | CNC(=O)[C@H]1O[C@@H](n2cnc3c(NCc4ccc(N)cc4)ncnc32)[C@H](O)[C@@H]1O | inactive | inactive | inactive | inactive | inactive | inactive | inactive | inactive | inactive | inactive | -2.65 | inactive | – | – | – | – | – | –
2 | NC(N)=NC(=O)c1nc(Cl)c(N2CCCCCC2)nc1N | – | – | 44.7 µM (active) and inactive | – | inactive | – | inactive | – | inactive | inactive | -0.682 | inactive | inactive | inactive | inactive | 3.31% (inactive) | inactive | –
3 | COc1ccc(/C=C/C(=O)Nc2ccccc2C(=O)O)cc1OC | inactive | – | inactive | – | inactive | – | inactive | inactive | – | – | – | inactive | inactive | inactive | 1.64 µM (active) | – | inactive | inactive
4 | Oc1ccccc1O | inactive | – | – | – | inactive | inactive | inactive | inactive | inactive | – | – | inactive | – | inactive | inactive | 0.375% (inactive) | inactive | inactive
5 | CC(C)(C)c1ccc(S(=O)(=O)/C=C/C#N)cc1 | inactive | – | 20 µM (active) and inactive | 44.7 µM (active) | – | – | – | – | – | inactive | 4.47 | inactive | 0.377 µM (active) | inactive | – | 7.44% (inactive) | inactive | –
6 | C[N+]1(C)CCC(OC(=O)C(c2ccccc2)c2ccccc2)CC1 | inactive | – | – | inactive | inactive | inactive | – | inactive | – | inactive | 1.14 | inactive | inactive | – | inactive | – | – | –
7 | CN1CCc2cccc3c2C1Cc1ccc(O)c(O)c1-3 (stereo not given) | inactive | – | 20 µM (active) | – | inactive | inactive | inactive | – | – | inactive | 0.0644 | inactive | 9.47 µM (active) | inactive | inactive | 0.125% (inactive) | inactive | inactive
8 | O=c1[nH]c2cc(C(F)(F)F)ccc2n1-c1cc(C(F)(F)F)ccc1O | – | inactive | inactive | – | – | – | – | – | inactive | inactive | -2.14 | inactive | inactive | inactive | inactive | – | inactive | inactive
9 | CN(C)c1ccc(/C=C2\C(=O)Nc3ccccc32)cc1 | – | inactive | 28.2 µM (active) and 10.6 µM (active) | 28.2 µM (active) | inactive | inactive | inactive | inactive | – | – | – | inactive | – | inactive | 1.83 µM (active) | -8.75% (inactive) | inactive | inactive
